Among the data in article PMC7862700, “An all-to-all approach to the identification of sequence-specific readers for epigenetic DNA modifications on cytosine” are binding signal values, retold here.

Common to all, as to experiment: DAPPL (digital affinity profiling via proximity ligation, sequencing); 10 mM Tris-HCl pH 7.5, 50 mM NaCl, 1 mM DTT, 4% glycerol, room temperature, 30 min; GST-TFs on glutathione beads, 16-mer random dsDNA library, 0.1% formaldehyde crosslink after washing; high values mean tight binding
Conditions in all cases: protein: recombinant; tags: N-terminal GST; dsDNA, one strand shown

The target of experiment [1] is T1, FLI1 (Homo sapiens, UniProt Q01543 1-452).
T1 sequence: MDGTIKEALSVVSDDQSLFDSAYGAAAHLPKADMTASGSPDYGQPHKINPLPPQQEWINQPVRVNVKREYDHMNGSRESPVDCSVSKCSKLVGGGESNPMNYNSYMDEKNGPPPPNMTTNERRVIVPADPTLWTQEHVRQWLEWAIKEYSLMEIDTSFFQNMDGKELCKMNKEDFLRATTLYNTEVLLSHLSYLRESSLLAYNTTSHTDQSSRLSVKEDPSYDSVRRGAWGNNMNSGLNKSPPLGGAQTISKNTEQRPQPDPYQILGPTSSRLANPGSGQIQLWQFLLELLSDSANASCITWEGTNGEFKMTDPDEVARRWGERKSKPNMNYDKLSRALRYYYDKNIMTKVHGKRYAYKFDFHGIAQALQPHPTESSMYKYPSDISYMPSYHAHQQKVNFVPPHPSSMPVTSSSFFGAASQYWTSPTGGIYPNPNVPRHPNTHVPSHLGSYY
Put shortly: (§1)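 Pools of DNA-barcoded human transcription factors, expressed in yeast as GST fusions on glutathione beads and combined with a tag-only sample, were incubated with 200 nmole of a 16-mer random double-stranded DNA library. Incubation took 30 min at room temperature in Tris/NaCl/DTT/glycerol buffer and was followed by washing, 0.1% formaldehyde crosslinking, proximity ligation (BsaI/T4 ligase, 1 h, 37 °C), PCR amplification and sequencing on an Illumina NextSeq500. Binding signal is the ratio of a hexamer's read frequency for a factor to its frequency for the tag-only sample.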

Experiment [2] has as its target T2, ELK1 (Homo sapiens, UniProt P19419 1-428).
T2 sequence: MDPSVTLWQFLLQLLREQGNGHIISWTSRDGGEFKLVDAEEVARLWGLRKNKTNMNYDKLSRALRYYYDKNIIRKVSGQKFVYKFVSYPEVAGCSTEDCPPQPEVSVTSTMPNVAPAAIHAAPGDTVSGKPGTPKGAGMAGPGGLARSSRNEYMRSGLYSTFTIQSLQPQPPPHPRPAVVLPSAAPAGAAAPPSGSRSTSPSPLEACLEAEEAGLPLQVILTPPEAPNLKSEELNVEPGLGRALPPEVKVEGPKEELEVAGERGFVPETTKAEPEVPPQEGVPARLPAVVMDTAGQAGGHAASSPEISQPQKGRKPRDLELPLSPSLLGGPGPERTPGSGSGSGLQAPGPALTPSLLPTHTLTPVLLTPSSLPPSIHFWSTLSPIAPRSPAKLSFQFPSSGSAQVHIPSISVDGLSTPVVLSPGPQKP
The method in brief:
as §1

Experiment [3] has as its target T3, GABPA (Homo sapiens, UniProt Q06546 1-454).
T3 sequence: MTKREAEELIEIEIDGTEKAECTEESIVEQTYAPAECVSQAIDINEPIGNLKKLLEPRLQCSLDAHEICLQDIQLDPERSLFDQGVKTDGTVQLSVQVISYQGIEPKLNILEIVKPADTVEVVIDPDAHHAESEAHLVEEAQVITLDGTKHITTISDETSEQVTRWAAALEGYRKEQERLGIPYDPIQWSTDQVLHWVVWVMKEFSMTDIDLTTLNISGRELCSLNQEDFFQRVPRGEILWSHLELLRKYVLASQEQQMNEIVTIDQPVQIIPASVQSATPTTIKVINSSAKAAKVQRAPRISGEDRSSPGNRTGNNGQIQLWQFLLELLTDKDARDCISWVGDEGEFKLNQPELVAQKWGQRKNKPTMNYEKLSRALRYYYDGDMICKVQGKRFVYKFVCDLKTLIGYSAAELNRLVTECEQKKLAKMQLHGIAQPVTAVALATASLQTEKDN
The method in brief: as §1

The target in experiment [4] is T4, ERG (Homo sapiens, UniProt P11308 1-479).
T4 sequence: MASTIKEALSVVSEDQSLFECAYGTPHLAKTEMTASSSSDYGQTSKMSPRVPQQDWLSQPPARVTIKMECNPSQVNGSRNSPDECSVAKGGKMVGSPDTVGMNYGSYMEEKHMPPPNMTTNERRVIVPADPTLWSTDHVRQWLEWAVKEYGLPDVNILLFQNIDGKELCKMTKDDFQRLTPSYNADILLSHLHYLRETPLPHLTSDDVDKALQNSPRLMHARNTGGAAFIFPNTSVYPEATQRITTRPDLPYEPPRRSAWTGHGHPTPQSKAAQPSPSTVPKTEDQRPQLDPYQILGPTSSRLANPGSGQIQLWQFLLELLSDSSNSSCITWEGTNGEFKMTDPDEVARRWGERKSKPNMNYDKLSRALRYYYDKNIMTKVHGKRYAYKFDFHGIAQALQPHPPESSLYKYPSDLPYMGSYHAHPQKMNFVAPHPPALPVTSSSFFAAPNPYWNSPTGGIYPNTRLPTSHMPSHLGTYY
Put shortly:
as §1

Experiment [5] has as its target ELF1 (Homo sapiens, UniProt P32519 1-619). Put shortly:
as §1

Experiment [6] concerns the target T5, EHF (Homo sapiens, UniProt Q9NZC4 1-300).
T5 sequence: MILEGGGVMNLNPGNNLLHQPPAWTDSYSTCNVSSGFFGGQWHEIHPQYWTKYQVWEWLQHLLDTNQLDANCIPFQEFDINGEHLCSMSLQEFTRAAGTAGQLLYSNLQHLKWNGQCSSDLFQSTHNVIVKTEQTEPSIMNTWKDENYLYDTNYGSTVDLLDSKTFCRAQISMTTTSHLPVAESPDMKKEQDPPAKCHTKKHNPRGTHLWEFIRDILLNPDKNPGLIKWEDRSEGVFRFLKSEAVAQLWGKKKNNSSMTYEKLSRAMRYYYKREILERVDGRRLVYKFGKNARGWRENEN
The method in brief: as §1

The target of experiment [7] is SPI1 (Homo sapiens, UniProt P17947 1-270). Put shortly: as §1
For experiment [8], the target named is SPIB (Homo sapiens, UniProt Q01892 1-262). Put shortly: as §1
Sequence of SPIB (Q01892 whole entry): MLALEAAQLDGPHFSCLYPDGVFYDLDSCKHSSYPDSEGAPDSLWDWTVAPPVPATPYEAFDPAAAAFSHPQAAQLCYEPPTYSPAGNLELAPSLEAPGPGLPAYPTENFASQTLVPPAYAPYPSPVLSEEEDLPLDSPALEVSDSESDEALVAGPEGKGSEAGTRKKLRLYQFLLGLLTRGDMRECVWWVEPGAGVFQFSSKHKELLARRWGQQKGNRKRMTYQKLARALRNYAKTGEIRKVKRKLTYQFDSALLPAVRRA
Experiment [9] concerns the target T6, ELK3 (Homo sapiens, UniProt P41970 1-407).
T6 sequence: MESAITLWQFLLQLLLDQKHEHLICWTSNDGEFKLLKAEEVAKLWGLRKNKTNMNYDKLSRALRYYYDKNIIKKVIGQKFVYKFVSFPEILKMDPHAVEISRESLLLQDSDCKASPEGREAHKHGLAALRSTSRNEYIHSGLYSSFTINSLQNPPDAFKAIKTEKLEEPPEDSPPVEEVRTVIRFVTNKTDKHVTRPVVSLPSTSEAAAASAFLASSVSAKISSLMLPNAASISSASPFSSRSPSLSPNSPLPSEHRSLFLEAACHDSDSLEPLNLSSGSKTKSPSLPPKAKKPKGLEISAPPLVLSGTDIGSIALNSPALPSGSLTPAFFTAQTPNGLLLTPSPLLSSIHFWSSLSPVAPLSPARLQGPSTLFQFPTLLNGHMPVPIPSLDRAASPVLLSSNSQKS
Put shortly: as §1

Sequence of ELF1 (P32519 whole entry): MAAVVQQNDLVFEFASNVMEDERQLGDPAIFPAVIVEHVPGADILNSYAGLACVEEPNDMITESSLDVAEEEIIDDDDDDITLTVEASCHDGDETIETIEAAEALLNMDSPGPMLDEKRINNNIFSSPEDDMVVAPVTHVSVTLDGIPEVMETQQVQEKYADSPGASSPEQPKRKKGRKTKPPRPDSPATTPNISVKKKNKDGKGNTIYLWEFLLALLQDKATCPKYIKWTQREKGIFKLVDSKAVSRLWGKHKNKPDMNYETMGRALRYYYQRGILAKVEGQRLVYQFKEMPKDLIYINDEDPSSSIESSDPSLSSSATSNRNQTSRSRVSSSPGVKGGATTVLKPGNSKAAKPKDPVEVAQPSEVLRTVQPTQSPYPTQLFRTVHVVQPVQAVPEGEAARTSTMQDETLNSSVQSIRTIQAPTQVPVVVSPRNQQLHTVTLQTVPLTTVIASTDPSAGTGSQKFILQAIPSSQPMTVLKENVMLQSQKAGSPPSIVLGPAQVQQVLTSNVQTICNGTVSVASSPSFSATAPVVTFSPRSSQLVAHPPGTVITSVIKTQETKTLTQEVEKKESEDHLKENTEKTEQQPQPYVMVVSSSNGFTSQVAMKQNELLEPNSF

As to ATCTCT, the binding signal is 1.29 fold enrichment (6-mer frequency, TF over GST control) in [1]; 1.24 fold enrichment (6-mer frequency, TF over GST control) in experiment [2]; 1.33 fold enrichment (6-mer frequency, TF over GST control) in experiment [3]; 1.17 fold enrichment (6-mer frequency, TF over GST control) in [4]; 1.29 fold enrichment (6-mer frequency, TF over GST control) in experiment [5]; 1.49 fold enrichment (6-mer frequency, TF over GST control) in experiment [6]. Also, the binding signal was 1.27 fold enrichment (6-mer frequency, TF over GST control) in [7]; 1.36 fold enrichment (6-mer frequency, TF over GST control) in experiment [8]; 1.3 fold enrichment (6-mer frequency, TF over GST control) in [9].
Regarding AGCCTT, the binding signal is 1.12 fold enrichment (6-mer frequency, TF over GST control) in experiment [1]; 1.11 fold enrichment (6-mer frequency, TF over GST control) in experiment [2]; 1.01 fold enrichment (6-mer frequency, TF over GST control) in experiment [3]; 1.11 fold enrichment (6-mer frequency, TF over GST control) in [4]; 1.2 fold enrichment (6-mer frequency, TF over GST control) in experiment [5]; 1.15 fold enrichment (6-mer frequency, TF over GST control) in [6]. Moreover, the binding signal in experiment [7] was 1.12 fold enrichment (6-mer frequency, TF over GST control); in experiment [8] it was 1.21 fold enrichment (6-mer frequency, TF over GST control); in [9], 1.03 fold enrichment (6-mer frequency, TF over GST control).
Take CCTTGA: the binding signal in experiment [1] is 1.26 fold enrichment (6-mer frequency, TF over GST control); in experiment [2], 1.26 fold enrichment (6-mer frequency, TF over GST control); in experiment [3] it was 1.24 fold enrichment (6-mer frequency, TF over GST control); in experiment [4], 1.27 fold enrichment (6-mer frequency, TF over GST control); in experiment [5] it was 1.25 fold enrichment (6-mer frequency, TF over GST control); in [6] it was 1.23 fold enrichment (6-mer frequency, TF over GST control). For the same sequence, the binding signal in experiment [7] was 1.17 fold enrichment (6-mer frequency, TF over GST control); in [8] it was 1.24 fold enrichment (6-mer frequency, TF over GST control); in experiment [9] it was 1.4 fold enrichment (6-mer frequency, TF over GST control).
Turning to TACACC, the binding signal in experiment [1] is 1.16 fold enrichment (6-mer frequency, TF over GST control); in experiment [2], 1.27 fold enrichment (6-mer frequency, TF over GST control); in [3], 1.14 fold enrichment (6-mer frequency, TF over GST control); in experiment [4] it was 1.27 fold enrichment (6-mer frequency, TF over GST control); in [5], 1.17 fold enrichment (6-mer frequency, TF over GST control); in experiment [6], 1.22 fold enrichment (6-mer frequency, TF over GST control). Also, the binding signal in [7] was 1.1 fold enrichment (6-mer frequency, TF over GST control); in experiment [8], 1.11 fold enrichment (6-mer frequency, TF over GST control); in experiment [9] it was 1.14 fold enrichment (6-mer frequency, TF over GST control).
On to CACTAA, for which the binding signal is 1.09 fold enrichment (6-mer frequency, TF over GST control) in [1]; 1.21 fold enrichment (6-mer frequency, TF over GST control) in [2]; 1.11 fold enrichment (6-mer frequency, TF over GST control) in [3]; 1.1 fold enrichment (6-mer frequency, TF over GST control) in experiment [4]; 1.18 fold enrichment (6-mer frequency, TF over GST control) in experiment [5]; 1.21 fold enrichment (6-mer frequency, TF over GST control) in experiment [6]. Also, the binding signal in experiment [7] was 1.19 fold enrichment (6-mer frequency, TF over GST control); in experiment [8], 1.18 fold enrichment (6-mer frequency, TF over GST control); in experiment [9], 1.18 fold enrichment (6-mer frequency, TF over GST control).
For GTTCTG, the binding signal in experiment [1] is 1.14 fold enrichment (6-mer frequency, TF over GST control); in [2], 1.21 fold enrichment (6-mer frequency, TF over GST control); in [3], 1.16 fold enrichment (6-mer frequency, TF over GST control); in experiment [4], 1.16 fold enrichment (6-mer frequency, TF over GST control); in experiment [5], 1.08 fold enrichment (6-mer frequency, TF over GST control); in [6] it was 1.16 fold enrichment (6-mer frequency, TF over GST control). Also, the binding signal in experiment [7] was 1.17 fold enrichment (6-mer frequency, TF over GST control); in experiment [8] it was 1.16 fold enrichment (6-mer frequency, TF over GST control); in experiment [9] it was 1.18 fold enrichment (6-mer frequency, TF over GST control).
Consider TTCGTC, for which the binding signal in experiment [1] is 1.36 fold enrichment (6-mer frequency, TF over GST control); in [2], 1.33 fold enrichment (6-mer frequency, TF over GST control); in [3], 1.33 fold enrichment (6-mer frequency, TF over GST control); in experiment [4], 1.23 fold enrichment (6-mer frequency, TF over GST control); in experiment [5], 1.32 fold enrichment (6-mer frequency, TF over GST control); in [6] it was 1.27 fold enrichment (6-mer frequency, TF over GST control). The binding signal in [7] is 1.29 fold enrichment (6-mer frequency, TF over GST control); in experiment [8] it was 1.27 fold enrichment (6-mer frequency, TF over GST control); in [9] it was 1.22 fold enrichment (6-mer frequency, TF over GST control).
